UHRF1 MBD2 ctr = UHRF1 methylated DNA binding inhibitors, primary screen, counter-screen for MBD2 inhibitor project, biochemical, TR-FRET, human UHRF1, single concentration; inhibition, % at 4.4 µM; UHRF1 binding to methylated oligo; actives 0.75% (n = 370,000); AID 687016, 2013;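 note: UHRF1 SRA domain binding a hemimethylated CpG hairpin DNA probe; 0% = median of test compound wells and 100% = reference inhibitor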
LEDGF integ inh = blockers of LEDGF/p75-dependent integrase strand transfer – biochemical, TR-FRET, high throughput, primary screen; TR-FRET IN-LEDGF/p75 DNA integration, Eu/Cy5; inhibition, % at 3.7 µM; actives 0.64% (n = 370,000); AID 743269, 2014;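 active = inhibition above the screen-wide mean plus 3 SD, cut at about 13% in these data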;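 note: signal is the Cy5 over europium emission ratio at 671 and 618 nm; 0% = plate median of compound wells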
PRMT1 inh = PRMT1 methyltransferase inhibitors, primary screen, biochemical, fluorescence polarization | AID 652257, 2013 | Protein arginine N-methyltransferase 1 (Homo sapiens), Q99873 | inhibition, % at 2.79 µM | actives 1.3% (n = 370,000) | recombinant PRMT1, activity-based probe fluorescence polarization;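 active = inhibition above about 21% made by adding two undisclosed values, limit read from the data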
MBD2 DNA inh = inhibitors of MBD2 binding to methylated DNA, primary screen, biochemical, TR-FRET, DNA-binding domain, human | MBD2 binding to methylated oligonucleotide | inhibition, % at 4.4 µM | actives 0.31% (n = 370,000) | AID 686964, 2013; in the data active = inhibition above about 13%
Target sequence (Q9UBB5 whole entry, looked up, the tested form may be a part): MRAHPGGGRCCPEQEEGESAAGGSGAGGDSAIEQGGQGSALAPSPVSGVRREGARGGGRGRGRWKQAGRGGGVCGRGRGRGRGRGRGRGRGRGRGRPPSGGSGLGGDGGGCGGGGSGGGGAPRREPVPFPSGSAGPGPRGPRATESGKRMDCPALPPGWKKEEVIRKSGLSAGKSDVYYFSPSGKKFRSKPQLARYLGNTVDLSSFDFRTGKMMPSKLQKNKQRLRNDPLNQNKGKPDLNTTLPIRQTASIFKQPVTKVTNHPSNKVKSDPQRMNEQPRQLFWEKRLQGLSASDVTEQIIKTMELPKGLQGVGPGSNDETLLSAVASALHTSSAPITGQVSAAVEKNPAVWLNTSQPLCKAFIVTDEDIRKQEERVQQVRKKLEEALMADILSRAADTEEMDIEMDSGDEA
UHRF1 DNA bind = UHRF1 methylated DNA binding inhibitors, counter-screen for MBD2 inhibitor project, biochemical, TR-FRET, human UHRF1; shares compounds with MBD2 DNA inh; UHRF1 binding to methylated oligonucleotide; inhibition, % at 4.4 µM; actives 25% (n = 1,000);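 note: UHRF1 SRA domain binding a labeled hemimethylated CpG hairpin DNA; 0% = vehicle only and 100% = reference inhibitor with vehicle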
MBD2 DBD conf = inhibitors of MBD2 binding to methylated DNA, confirmation, biochemical, TR-FRET, DNA-binding domain, human; inhibition, % at 4.4 µM; AID 720531, 2013; TR-FRET MBD2-DBD binding to methylated oligonucleotide; actives 26% (n = 1,000); shares compounds with MBD2 DNA inh; in the data active = inhibition above about 14%
* = called active by the depositor; . = no result given. A selection: hits, their analogues and other compounds. The true share with any hit is near 2.5%. Cut-off read from the data, not from the text of the source, unless noted: active = inhibition above about 21%; inactive = the rest.

SMILES	UHRF1 MBD2 ctr	LEDGF integ inh	PRMT1 inh	MBD2 DNA inh	UHRF1 DNA bind	MBD2 DBD conf
O=C(CC1Sc2ccccc2NC1=O)Nc1cccnc1 (configuration not stated)	-1.3	0.3	0.3	-3.2	.	.
O=C(NCc1ccccn1)c1c(-c2ccccc2)sc2ccccc12	22.3*	-2.7	3.8	16.0*	9.8	7.3
CC(C)C[C@H]1CN(CCCC[C@H]2CNC(=O)C(=O)N2Cc2ccccc2)C(=O)C(=O)N1Cc1ccccc1	-1.5	0.0	-0.5	1.6	.	.
COc1ccc(S(=O)(=O)N2CCN(C(=O)c3cc4c(s3)CCC4)CC2)cc1	45.8*	7.2	7.5	22.0*	46.3*	43.5*
COc1ccc(S(=O)(=O)N2CCN(C(=O)CCc3c[nH]c4ccccc34)CC2)cc1	2.1	-5.8	2.0	47.6*	5.8	5.2
Cc1nnc(NC(=O)c2sc3ccccc3c2Cl)s1	-1.6	-0.6	-1.1	-5.3	.	.
Cc1cc(NC(=O)C2CCN(S(=O)(=O)c3cnc[nH]3)CC2)ccc1Br	20.5	1.0	1.9	13.8*	3.6	1.9
Cc1cc(/C=N/NC(N)=S)c(C)n1-c1ccc(Br)cc1	-8.5	3.8	2.6	-3.1	.	.
Cc1cc(F)ccc1C(O)c1ncc(-c2ccccc2C(F)(F)F)[nH]1 (configuration not stated)	1.6	-3.3	2.4	2.1	.	.
NC(=O)CC(NC(=O)c1ccccc1)c1ccc(NCc2ccccn2)c([N+](=O)[O-])c1 (configuration not stated)	-5.7	0.0	2.9	-5.8	.	.
COc1ccc(NC(=O)CN(C)C(=O)c2cccc(-n3cccc3)c2)cc1	58.5*	5.3	-1.8	32.7*	43.1*	37.8*
CCCCC(=O)NC(=S)NNC(=O)c1ccc(OC)cc1	-1.3	2.3	7.7	-0.4	.	.
Cn1c(=O)c2c(ncn2CC2OCCO2)n(C)c1=O	1.3	-3.8	1.3	35.0*	7.6	1.6
CC(=O)Nc1sc2c(c1-c1nc3ccccc3s1)CCCN(C(C)C)C2	27.8*	3.3	-0.1	50.2*	35.1*	54.6*
COc1ccc2nc3c(nc2c1)CCCC3	-0.6	3.8	4.6	7.9	.	.
CCOc1ccc(-n2c(SCC(=O)Nc3ccc(C(=O)O)cc3)nc3ccccc3c2=O)cc1	1.1	-0.7	-0.7	4.3	.	.
O=C1C=C(c2ccoc2)N2CCC[C@H]2C1	-4.9	-3.6	-1.1	35.9*	8.6	1.3
Cc1cccc(NC(=O)CNC(=O)c2cccc(-n3cccc3)c2)c1C	69.2*	5.4	-5.6	31.2*	62.0*	43.8*
CC(=O)N1C2=CCCC3CCCCC23c2ccccc21 (configuration not stated)	1.6	2.2	-7.4	0.6	.	.
COc1ccc(NC(=O)c2ccc(Oc3ncccn3)cc2)cc1	-3.6	0.8	-1.6	4.1	.	.
Cc1c(Cl)cccc1NC(=S)NC1CCN(Cc2ccccc2)CC1	-1.4	-2.5	0.6	-0.2	.	.
O=C(CCC(=O)c1cccs1)OCC(=O)c1ccccc1	-0.4	-4.3	2.7	48.4*	4.5	1.3
COc1cc(NC(=O)N2CCc3nc(Nc4cc(Cl)cc(Cl)c4)ncc3C2)cc(OC)c1OC	1.0	-0.7	1.9	-0.7	.	.
O=C(Cc1csc2ccccc12)NCC1CC1	0.7	-1.6	2.5	2.7	.	.
Cc1ccc2nc(NC(=O)CCCc3nc4ccccc4s3)sc2c1	-0.5	0.8	4.1	1.3	.	.
SMILES	UHRF1 MBD2 ctr	LEDGF integ inh	PRMT1 inh	MBD2 DNA inh	UHRF1 DNA bind	MBD2 DBD conf
O=C1C=C(c2ccc3c(c2)OCO3)C[C@@H](c2ccc(Cl)cc2)C1	0.0	-3.7	1.8	2.1	.	.
COC(=O)c1ccc(OCC(=O)c2ccccc2)cc1	21.1*	11.0	1.3	15.8*	7.8	3.9
COc1ccc(C2=Nc3ccccc3N(C(=O)c3cnccn3)C2C(=O)NC2CCCC2)cc1 (configuration not stated)	-0.6	1.2	-1.6	3.3	.	.
O=C(CCN1C(=O)/C(=C\c2ccccc2F)SC1=S)N1CCOCC1	-0.6	-2.4	-3.7	-8.1	.	.
O=C(O)CSc1ncn[nH]1	15.3	3.2	3.5	13.5*	7.0	0.6
CN(C(=O)Nc1ccc(Cl)cc1Cl)[C@H]1c2cc(Br)ccc2OC[C@H]1CO	3.7	7.5	-1.5	0.2	.	.
COc1ccc(C(=O)N(CC(=O)NC(C)(C)C)c2ccc3c(c2)OCCO3)cc1OC	20.1	1.8	0.3	16.4*	7.4	4.3
Cc1cccc(S(=O)(=O)N(C)C[C@H]2OCc3cnnn3CCCC(=O)N([C@H](C)CO)C[C@H]2C)c1	2.0	0.0	-3.5	-2.3	.	.
COc1ccc(-c2noc(-c3ccc4c(c3)OCO4)n2)cc1	0.9	0.7	-0.3	-1.1	.	.
COc1ccc(S(=O)(=O)N2CCCC2)cc1C(C)C	-0.6	0.4	-1.4	2.0	.	.
Cc1ccc(S(=O)(=O)N2CCOCC2)cc1C(=O)OCC(=O)NCc1ccc2c(c1)OCO2	33.0*	-2.7	3.8	16.5*	5.9	2.5
CC(C(=O)Nc1cccnc1)C1Sc2ccccc2NC1=O (configuration not stated)	-0.9	-1.5	0.5	77.6*	3.4	0.1
CCOC(=O)c1c[nH]c(=S)n(-c2ccccc2)c1=O	-0.6	-0.1	-0.3	37.1*	1.2	2.9
CSc1ccccc1OCc1cc(C(=O)N(C)Cc2ccc3nsnc3c2)no1	1.6	1.1	0.0	0.1	.	.
CCCOc1ccc(N2C(=O)CC(N(Cc3ccco3)C(=O)CCC(=O)O)C2=O)cc1 (configuration not stated)	1.6	-2.5	13.2	16.3*	4.0	1.6
CCOC(=O)c1cc(-c2ccc(N3CCOCC3)cc2)nn1-c1ccccc1C(=O)O	19.7	-0.4	0.0	22.7*	26.7*	26.6*
O=c1[nH][nH]c2c1C(C1CCCCC1)OC(C1CCCCC1)C2 (configuration not stated)	-3.7	-3.2	-1.2	4.3	.	.
O=C(O)CCc1ccc(-c2cccs2)n1CC(=O)Nc1ccccc1C(F)(F)F	1.1	0.8	10.9	27.6*	0.1	3.7
COc1ccc(C)cc1NC(=O)CCNS(=O)(=O)c1cccc(C(F)(F)F)c1	1.8	0.5	-3.4	5.9	.	.
CC(=O)Nc1ccccc1-c1ccc(C)o1	-2.3	1.3	-0.8	18.5*	7.7	2.4

Screening results (PubChem BioAssay)
